Experimental findings from PubChem BioAssay are described below.

Where “and” joins values, the source holds several entries; their conditions need not be identical. Equal entries are not always repeated. For some of these results: Measured potencies and affinities stand elsewhere.

Sequence of GTPase HRas (Homo sapiens) (P01112 whole entry, looked up): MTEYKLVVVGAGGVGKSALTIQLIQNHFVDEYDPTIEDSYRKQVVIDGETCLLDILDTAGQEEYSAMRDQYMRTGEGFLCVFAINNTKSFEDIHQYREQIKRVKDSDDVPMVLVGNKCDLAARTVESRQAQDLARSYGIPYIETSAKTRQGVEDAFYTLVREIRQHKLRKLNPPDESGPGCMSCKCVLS

The target of one experiment is Cell division control protein 42 homolog (Homo sapiens) (UniProt P60953). Briefly: wildtype Cdc42 GTP-binding inhibitors, dose response, biochemical, multiplex bead flow cytometry, Bodipy-FL-GTP (AID 1334). To be noted: bead-based flow cytometry, Bodipy-FL-GTP binding to GST-Cdc42; at 100 µM (top of the series) unless noted. In general terms: Flow cytometry measures light scatter and fluorescence of single cells or particles in a stream.
Sequence of Cell division control protein 42 homolog (Homo sapiens) (P60953 whole entry, looked up): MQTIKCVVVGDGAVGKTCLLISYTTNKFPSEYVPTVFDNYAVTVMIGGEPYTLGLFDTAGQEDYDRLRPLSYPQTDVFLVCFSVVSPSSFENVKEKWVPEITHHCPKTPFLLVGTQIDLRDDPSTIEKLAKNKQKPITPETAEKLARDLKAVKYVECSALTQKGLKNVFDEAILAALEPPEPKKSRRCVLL
Regarding `COc1cccc2sc(Nc3nc(-c4ccccn4)cs3)nc12`, the fluorescence, percent of control (lower = inhibition) worked out at 34.8%.
Same read-out and setting: the value for `COc1ccc(-c2csc(NC(=S)NC(=O)c3cccs3)n2)cc1OC` was 36.6%; that for `Oc1ccc2ccccc2c1/C=N/Nc1nnc(-c2ncc[nH]2)c2ccccc12` was 44%.
On the same count and under the same terms, the same measure for `COc1ccc(NC(=O)CSc2ccc3nnc(-c4cccnc4)n3n2)c(OC)c1`: 37.4%; for `O=C(c1nnsc1S(=O)(=O)c1ccc(Cl)cc1)N1CCOCC1`: 39.7%; for `CN(C)c1ccc(/C=C/C(=O)c2cccc(Br)c2)cc1`: 120%.
For `CN(c1ccccc1)c1ccc(/C=c2\s/c(=C(/C#N)C(=O)C(C)(C)C)n(Cc3ccco3)c2=O)cc1`, the fluorescence, percent of control (lower = inhibition) stood at 160%.
The same measure, in the same setting: the value for `CS(=O)(=O)N1N=C(c2ccccc2)CC1c1ccc2c(c1)OCO2` (stereo not drawn) was 112%; that for `COc1ccc(-c2nnc(SCC(=O)c3cccs3)o2)cc1` was 94.6%.
Regarding `COc1ccc(CNc2ccccc2C(=O)O)cc1`, the fluorescence, percent of control (lower = inhibition) worked out at 75.9%.
Same read-out and setting: the value for `CCOC(=O)c1c(NC(=O)/C=C/c2ccc3c(c2)OCO3)sc(C)c1CC` was 30.9%.
In the case of `CCOC(=O)N1CCN(C(=O)CCc2ccc(S(=O)(=O)NCCc3ccccc3)cc2)CC1`, the fluorescence, percent of control (lower = inhibition) turned out to be 48.3%.
On the same count and under the same terms, the value for `CC(C)(C)c1ccc(C(=O)CC(Sc2ccc(Cl)cc2)C(=O)O)cc1` (stereo not drawn) was 30.3%.
With `NC(=S)N=Nc1c(O)[nH]c2ccc(F)cc12`, the fluorescence, percent of control (lower = inhibition) was found to be 30.2%.
Still for that read-out and setting: the value for `COc1cc(/C=N\NC(=O)c2sc(N)nc2C)cc(OC)c1OC` was 39.4%; that for `Cc1cc(C)c(C(=O)Cn2cnc3cc([N+](=O)[O-])ccc3c2=O)cc1C` was 34%; that for `O=C(COc1ncnc2cc([N+](=O)[O-])ccc12)NCCc1ccc(Cl)cc1` was 36.6%.
The same measure, in the same setting: the value for `COC(=O)C1=NN(C(=O)c2cccc(Br)c2)C(O)(c2ccc(Cl)cc2)C1` (stereo not drawn) was 31.2%; that for `CC(C)(C)C(=O)/C=c1\s/c(=C\c2ccc(-c3ccc([N+](=O)[O-])cc3)o2)c(=O)n1CC(=O)NC(N)=O` was 99.6%.

The next experiment addresses GTPase HRas (Homo sapiens) (UniProt P01112). The experiment in a line: inhibitors of GTP binding to wildtype Ras, dose response, biochemical, multiplex bead flow cytometry (AID 1335). To be noted: bead-based flow cytometry, Bodipy-GTP binding to GST-Ras; at 100 µM (top of the series) unless noted.
`COc1cc2c(cc1OC)-c1cc(NC3CCCCCC3)nc(=O)n1CC2` showed a GTP binding, percent of control of 69.8%.
Same read-out and setting: the value for `O=C1c2ccccc2-c2onc3ccc(Oc4ccccc4)c1c23` was 46.3%; that for `CCN(CC)c1ccc2c(c1)oc(=O)c1c(Cl)cc(=O)oc12` was 72.6%; that for `CCOc1nnc(C)c2c(C)n(-c3cccc(OC)c3)nc12` was 67.2%.
Consider `Cc1nnc(N2CCOCC2)c2nn(-c3ccccc3)c(C)c12`, for which the GTP binding, percent of control is 71.2%.
On the same count and under the same terms, the same measure for `O=C(C#Cc1ccccc1)c1cccc([N+](=O)[O-])c1`: 170% and 92.3%.
`COC(=O)c1ccc2nc(Nc3nc4c(F)cc(F)cc4s3)sc2c1`: the GTP binding, percent of control was found to be 85.9%.
On the same count and under the same terms, the same measure for `COc1ccc(/C=C/C(=O)c2cc(Br)ccc(=O)c2O)cc1`: 73%; for `O=C(NNC(=S)NCc1ccc(Cl)cc1)c1ccc(Br)o1`: 74.4%; for `O=C(O)c1ccccc1OCCOc1ccccc1`: 81.1%.
The molecule `CN1C(=O)N(C)c2ccc(C=O)c3cccc1c23` came in with a GTP binding, percent of control of 82.8%.
Still for that read-out and setting: the value for `CCN1/C(=C/C=C/C=C/c2sc3ccccc3[n+]2CC)Sc2ccccc21` was 2%; that for `O=C(C#Cc1cccc([N+](=O)[O-])c1)c1ccccc1` was 81%.
The same measure, in the same setting: the value for `O=C(O)c1cn(CCOc2ccccc2)c2ccccc12` was 92.7%; that for `CCOc1cccc(-c2nn3c(-c4ccco4)nnc3s2)c1` was 71.3%.
The same measure, in the same setting: the value for `COC(=O)n1c(=S)oc2cc(Cl)ccc21` was 154%.
The molecule `O=C(/C=C/c1ccc(Cl)c([N+](=O)[O-])c1)c1cccnc1` yielded a GTP binding, percent of control of 73.5%.
On the same count and under the same terms, the value for `COCCN1C(=O)/C(=C/c2ccc(N3CCCC3)cc2C)SC1=S` was 104%.
Still for that read-out and setting: the same measure for `N=c1c(C(=O)NCc2ccco2)cc2c(=O)n3ccccc3nc2n1CCc1ccccc1`: 40.3%; for `O=C(OCC1O[C@@H](OC(=O)c2cc(O)c(O)c(O)c2)[C@@H](OC(=O)c2cc(O)c(O)c(O)c2)[C@@H](OC(=O)c2cc(O)c(O)c(O)c2)[C@@H]1OC(=O)c1cc(O)c(O)c(O)c1)c1cc(O)c(O)c(O)c1` (stereo partly drawn): 58.6%; for `COc1cccc2sc(Nc3nc(-c4ccccn4)cs3)nc12`: 80.4%.
Molecule `COc1ccc(-c2csc(NC(=S)NC(=O)c3cccs3)n2)cc1OC` showed a GTP binding, percent of control of 78.1%.
On the same count and under the same terms, the value for `Oc1ccc2ccccc2c1/C=N/Nc1nnc(-c2ncc[nH]2)c2ccccc12` was 59.7%; that for `COc1ccc(NC(=O)CSc2ccc3nnc(-c4cccnc4)n3n2)c(OC)c1` was 72.3%.
In turn, `O=C(c1nnsc1S(=O)(=O)c1ccc(Cl)cc1)N1CCOCC1` registered a GTP binding, percent of control of 77.4%.
Still for that read-out and setting: the value for `CN(C)c1ccc(/C=C/C(=O)c2cccc(Br)c2)cc1` was 213%.
Same read-out and setting: the value for `CN(c1ccccc1)c1ccc(/C=c2\s/c(=C(/C#N)C(=O)C(C)(C)C)n(Cc3ccco3)c2=O)cc1` was 157%.
On the same count and under the same terms, the same measure for `CS(=O)(=O)N1N=C(c2ccccc2)CC1c1ccc2c(c1)OCO2` (stereo not drawn): 120%.
Regarding `COc1ccc(-c2nnc(SCC(=O)c3cccs3)o2)cc1`, the GTP binding, percent of control came out at 141%.
`COc1ccc(CNc2ccccc2C(=O)O)cc1` gave a GTP binding, percent of control of 93.4%.
In turn, `CCOC(=O)c1c(NC(=O)/C=C/c2ccc3c(c2)OCO3)sc(C)c1CC` gave a GTP binding, percent of control of 75.9%.
Same read-out and setting: the same measure for `CCOC(=O)N1CCN(C(=O)CCc2ccc(S(=O)(=O)NCCc3ccccc3)cc2)CC1`: 57.7%; for `CC(C)(C)c1ccc(C(=O)CC(Sc2ccc(Cl)cc2)C(=O)O)cc1` (stereo not drawn): 79.2%; for `NC(=S)N=Nc1c(O)[nH]c2ccc(F)cc12`: 64.9%.
Same read-out and setting: the same measure for `COc1cc(/C=N\NC(=O)c2sc(N)nc2C)cc(OC)c1OC`: 51.7%.
Consider `Cc1cc(C)c(C(=O)Cn2cnc3cc([N+](=O)[O-])ccc3c2=O)cc1C`, for which the GTP binding, percent of control was 74.6%.
On the same count and under the same terms, the same measure for `O=C(COc1ncnc2cc([N+](=O)[O-])ccc12)NCCc1ccc(Cl)cc1`: 78.8%.
On the same count and under the same terms, the same measure for `COC(=O)C1=NN(C(=O)c2cccc(Br)c2)C(O)(c2ccc(Cl)cc2)C1` (stereo not drawn): 79.1%; for `CC(C)(C)C(=O)/C=c1\s/c(=C\c2ccc(-c3ccc([N+](=O)[O-])cc3)o2)c(=O)n1CC(=O)NC(N)=O`: 141%.
